Test results: PubChem BioAssay (Tox21)
Values joined by “and” are separate entries in the source; they are usually repeats but may differ in a detail not shown here. Equal values may be shown once. Records with an inconclusive call do not appear. Entries that show only a call come without a potency. The source holds several records for some structures; these can differ, active in one and inactive in another. Active and inactive are the calls of the source. Unless noted, calls come from the whole dose curve.

What was measured:
[1] = Nuclear factor erythroid 2-related factor 2/antioxidant responsive element (Nrf2/ARE) small molecule agonists: qHTS cell viability counter screen in human keratinocytes (AID 1919968; active = well fitted curve in the direction sought with a large enough effect in the repeat runs; an effect the other way counts as inactive or inconclusive; note: nearly all actives have a fitted effect of over 55% in size; note: potency is the fitted concentration of half-maximal effect)
Procedure, shortened: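 Viability counter-screen: KeratinoSens reporter cells, DMSO-delivered compounds, 23 h at 37 C, CellTiter-Fluor fluorescence.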

[2] = Nuclear factor erythroid 2-related factor 2/antioxidant responsive element (Nrf2/ARE) small molecule agonists: luciferase reporter gene qHTS assay in human keratinocytes (AID 1919969); note: nearly all actives have a fitted effect of over 35% in size; note: potency is the fitted concentration of half-maximal effect
[3] = molecular target: Gonadotropin-releasing hormone receptor (Homo sapiens) (UniProt P30968); assay: Human gonadotropin-releasing hormone receptor (GnRHR) small molecule agonists, calcium flux assay in GnRHR-HEK293 cells (AID 1920063); note: nearly all actives have a fitted effect of over 35% in size; note: potency is the fitted concentration of half-maximal effect
Procedure, shortened: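 Tox21-format agonist screen using human GnRHR-expressing HEK293 cells and a fluorescent calcium dye; kinetic 3-min fluorescence reading after compound addition, 15-point concentration series run in triplicate.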

[4] = molecular target: KiSS-1 receptor (Homo sapiens) (UniProt Q969F8); assay: Human kisspeptin (KISS1R) small molecule agonists, calcium flux assay in KISS1R-HEK293 cells (AID 1920064; active = well fitted curve in the direction sought with a large enough effect in the repeat runs; an effect the other way counts as inactive or inconclusive; note: potency is the fitted concentration of half-maximal effect)
Procedure, shortened: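 Intracellular calcium mobilization in KISS1R-HEK293 cells was recorded by fluorescence (Ex/Em 480/540) for 3 min following compound addition to cells pre-loaded 1 h with calcium dye.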

[5] = G protein-coupled receptor (GPCR) small molecule agonists, calcium flux assay: HEK293 wild type cell line counter screen (AID 1920065); note: potency is the fitted concentration of half-maximal effect
Procedure, shortened: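 In this agonist-mode screen, ATP is the positive control and DMSO the vehicle. Cells grow 18 h before a 1 h dye incubation at 37 C; signal is taken at Ex/Em 480/540 over 3 min.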

[6] = p53 small molecule agonists, cell-based qHTS assay with human liver microsomes: qHTS cell viability counter screen (AID 1963579); note: nearly all actives have a fitted effect of over 45% in size
Procedure, shortened: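 In this multiplexed counter screen, the reporter plates were subsequently treated with CellTiter-Glo so that cell viability, reflected by luminescence, could be recorded for p53RE-bla cells dosed 16 h with compounds under microsomal activation (HLM and NADPH).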

[7] = p53 small molecule agonists, cell-based qHTS assay with rat liver microsomes: qHTS cell viability counter screen (AID 1963580); note: nearly all actives have a fitted effect of over 45% in size
Procedure, shortened: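 p53RE-bla HCT-116 cells were exposed 16 h at 37 C to compounds with rat liver microsomes (0.5 mg/mL) and NADPH (0.5 mg/mL). Viability was measured in the same wells as ATP content by CellTiter-Glo luminescence.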

[8] = p53 small molecule agonists, cell-based qHTS assay: qHTS cell viability counter screen (AID 1963581); note: nearly all actives have a fitted effect of over 45% in size
Procedure, shortened: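 Compounds are pinned onto HCT-116 p53RE-bla cells and left 16 h at 37 C. Following the reporter FRET read, ATP is quantified by CellTiter-Glo luminescence after 30 min at room temperature.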

[9] = molecular target: 5-hydroxytryptamine receptor 2A (Homo sapiens) (UniProt P28223); assay: 5-hydroxytryptamine receptor 2A (HTR2A) small molecule antagonists, cell-based qHTS assay (AID 1963586); note: nearly all actives have a fitted effect of over 45% in size
Procedure, shortened: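 Antagonist-mode intracellular calcium assay: DOI (4 nM) added after 5 min compound pre-incubation at room temperature to dye-loaded HTR2A-CHO cells. Fluorescence followed for 3 min, sampled every second.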

[10] = molecular target: Muscarinic acetylcholine receptor M1 (Homo sapiens) (UniProt P11229); assay: Cholinergic receptor muscarinic 1 (CHRM1) small molecule antagonists, cell-based qHTS assay (AID 1963588); note: nearly all actives have a fitted effect of over 40% in size
Procedure, shortened: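 CHRM1-CHO calcium-flux assay, antagonist mode. Cells were seeded 18 h, dye-loaded 1 h at 37 C and given compound for 5 min at RT, then acetylcholine was added at 50nM. FDSS fluorescence was read 3 min; 15 concentrations, three runs.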

[11] = molecular target: Muscarinic acetylcholine receptor M1 (Homo sapiens) (UniProt P11229); assay: Cholinergic receptor muscarinic 1 (CHRM1) small molecule agonists, cell-based qHTS assay (AID 1963589); note: nearly all actives have a fitted effect of over 35% in size; note: potency is the fitted concentration of half-maximal effect
Procedure, shortened: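 Stable CHRM1-CHO cells (human receptor) were incubated 18 h, dye-loaded for 1 h at 37 C and exposed to test compounds for agonist activity, with calcium-dependent fluorescence followed kinetically.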

[12] = cAMP Responsive Elements (CRE) small molecule agonists, cell-based qHTS assay (AID 1963590)
Procedure, shortened: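 FRET-based beta-lactamase readout (LiveBLAzer B/G, 2 h RT) quantified CRE activation in HEK 293T CRE-bla cells after 3 h treatment with DMSO-dissolved compounds.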

[13] = cAMP Responsive Elements (CRE) small molecule antagonists, cell-based qHTS assay (AID 1963591; active = well fitted inhibition curve with a large enough effect in the signal ratio in the repeat runs, not every such curve was filed as active; the % refers to the signal ratio)
Procedure, shortened: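 qHTS in CRE-bla HEK 293T cells: compound in DMSO, then 0.25 uM NKH477 (final), 3 h at 37 °C/5% CO2; beta-lactamase FRET read-out after 2 h substrate incubation.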

[14] = molecular target: Beta-2 adrenergic receptor (Homo sapiens) (UniProt P07550); assay: Adrenergic beta2 receptor (ADRB2) small molecule antagonists, cell-based qHTS assay (AID 1963592); note: series mostly up to about 92 µM; nearly all actives have a fitted effect of over 50% in size
Procedure, shortened: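 Cells (CHO, stable ADRB2 overexpression) incubated 18-20hr at 37C; compounds added from DMSO; agonist mix (1nM isoproterenol, 100uM IBMX, 25uM Ro-20-1724) added; 0.5hr RT; d2-cAMP and anti-cAMP-cryptate added; 1hr RT; 665/615 nm read.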

[15] = molecular target: Beta-2 adrenergic receptor (Homo sapiens) (UniProt P07550); assay: Adrenergic beta2 receptor (ADRB2) small molecule agonists, cell-based qHTS assay (AID 1963593);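 note: CHO cells stably overexpressing human ADRB2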
Procedure, shortened: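 CHO cells stably over-expressing ADRB2 were plated overnight at 37C, then dosed with compounds plus a stimulation mix containing 100uM IBMX and 25uM Ro-20-1724 for 0.5hr at room temperature. cAMP was measured by HTRF competition, 1hr.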

[16] = molecular target: D(2) dopamine receptor (Homo sapiens) (UniProt P14416); assay: Dopamine D2 receptor (DRD2) small molecule agonists, cell-based qHTS assay (AID 1963594); note: nearly all actives have a fitted effect of over 35% in size; note: potency is the fitted concentration of half-maximal effect
Procedure, shortened: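 HEK293 cells stably expressing human DRD2, pre-treated with PDE inhibitor Ro20-1724 (0.1 mM final) and compound 10 min at room temperature, then stimulated with NKH477 (200nM […]) for 30 min. cAMP read by HTRF (665/620 nm).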

[17] = molecular target: D(2) dopamine receptor (Homo sapiens) (UniProt P14416); assay: Dopamine D2 receptor (DRD2) small molecule antagonists, cell-based qHTS assay (AID 1963595; active = well fitted inhibition curve with a large enough effect in the signal ratio in the repeat runs, with a control signal flat; the % refers to the signal ratio)
Procedure, shortened: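 Antagonism was scored as restored cAMP in HEK293-DRD2 cells. These cells were stimulated with 200 nM NKH477 and 12 nM quinpirole for 30 min at room temperature, in the presence of 0.1 mM Ro20-1724.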

[18] = molecular target: 5-hydroxytryptamine receptor 2A (Homo sapiens) (UniProt P28223); assay: 5-hydroxytryptamine receptor 2A (HTR2A) small molecule agonists, cell-based qHTS assay (AID 1963587); note: nearly all actives have a fitted effect of over 30% in size; note: potency is the fitted concentration of half-maximal effect
Procedure, shortened: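 CHO cells stably expressing human HTR2A, plated 18 h, loaded with calcium dye 1 h at 37 C. Agonist mode: compounds added and intracellular calcium fluorescence recorded kinetically for 2 min at 1 sec intervals.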

Muscarinic acetylcholine receptor M1 (Homo sapiens), sequence (P11229 whole entry, looked up): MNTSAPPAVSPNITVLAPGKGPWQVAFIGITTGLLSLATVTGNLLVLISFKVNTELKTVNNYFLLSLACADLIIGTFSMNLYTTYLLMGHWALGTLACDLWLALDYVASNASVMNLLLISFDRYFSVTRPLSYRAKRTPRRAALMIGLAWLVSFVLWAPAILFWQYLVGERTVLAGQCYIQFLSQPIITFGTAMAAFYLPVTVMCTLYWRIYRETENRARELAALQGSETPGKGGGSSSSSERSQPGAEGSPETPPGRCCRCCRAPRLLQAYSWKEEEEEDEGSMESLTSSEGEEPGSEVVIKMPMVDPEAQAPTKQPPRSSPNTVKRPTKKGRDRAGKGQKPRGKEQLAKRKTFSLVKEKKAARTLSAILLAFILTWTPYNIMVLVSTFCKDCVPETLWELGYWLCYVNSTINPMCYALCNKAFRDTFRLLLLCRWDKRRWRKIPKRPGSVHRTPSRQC
Beta-2 adrenergic receptor (Homo sapiens), sequence (P07550 whole entry, looked up): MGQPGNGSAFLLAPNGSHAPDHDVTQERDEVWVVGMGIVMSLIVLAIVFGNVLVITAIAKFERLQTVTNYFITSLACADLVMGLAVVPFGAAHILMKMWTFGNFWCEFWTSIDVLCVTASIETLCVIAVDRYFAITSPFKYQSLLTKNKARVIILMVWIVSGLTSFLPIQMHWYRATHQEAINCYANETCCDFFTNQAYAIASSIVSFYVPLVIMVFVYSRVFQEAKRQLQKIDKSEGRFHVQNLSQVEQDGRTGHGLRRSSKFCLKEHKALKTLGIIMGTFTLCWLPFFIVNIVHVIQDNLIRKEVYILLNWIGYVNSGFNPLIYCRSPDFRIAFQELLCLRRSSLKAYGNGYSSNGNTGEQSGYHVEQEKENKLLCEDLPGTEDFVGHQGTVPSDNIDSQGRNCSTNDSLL
5-hydroxytryptamine receptor 2A (Homo sapiens), sequence (P28223 whole entry, looked up): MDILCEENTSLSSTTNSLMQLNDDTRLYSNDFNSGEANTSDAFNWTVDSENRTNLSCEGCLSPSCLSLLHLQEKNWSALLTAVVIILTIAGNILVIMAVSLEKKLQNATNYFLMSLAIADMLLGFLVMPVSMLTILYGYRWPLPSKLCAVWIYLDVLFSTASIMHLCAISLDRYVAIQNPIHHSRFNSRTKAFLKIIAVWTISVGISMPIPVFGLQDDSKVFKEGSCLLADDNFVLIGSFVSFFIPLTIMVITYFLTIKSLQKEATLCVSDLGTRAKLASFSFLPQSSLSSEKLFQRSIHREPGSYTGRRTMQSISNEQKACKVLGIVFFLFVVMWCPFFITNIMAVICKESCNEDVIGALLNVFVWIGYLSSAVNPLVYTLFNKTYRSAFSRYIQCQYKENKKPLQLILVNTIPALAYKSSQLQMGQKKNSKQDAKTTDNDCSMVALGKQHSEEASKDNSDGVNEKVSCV
Gonadotropin-releasing hormone receptor (Homo sapiens), sequence (P30968 whole entry, looked up): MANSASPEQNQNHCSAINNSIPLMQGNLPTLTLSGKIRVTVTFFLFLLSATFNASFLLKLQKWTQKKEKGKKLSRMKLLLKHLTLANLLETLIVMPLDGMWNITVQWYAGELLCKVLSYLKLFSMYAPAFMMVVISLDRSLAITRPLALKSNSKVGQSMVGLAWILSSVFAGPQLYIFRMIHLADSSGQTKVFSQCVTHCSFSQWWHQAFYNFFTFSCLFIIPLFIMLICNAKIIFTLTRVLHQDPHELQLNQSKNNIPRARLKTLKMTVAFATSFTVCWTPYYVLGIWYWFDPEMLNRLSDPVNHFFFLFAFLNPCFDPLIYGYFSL
KiSS-1 receptor (Homo sapiens), sequence (Q969F8 whole entry, looked up): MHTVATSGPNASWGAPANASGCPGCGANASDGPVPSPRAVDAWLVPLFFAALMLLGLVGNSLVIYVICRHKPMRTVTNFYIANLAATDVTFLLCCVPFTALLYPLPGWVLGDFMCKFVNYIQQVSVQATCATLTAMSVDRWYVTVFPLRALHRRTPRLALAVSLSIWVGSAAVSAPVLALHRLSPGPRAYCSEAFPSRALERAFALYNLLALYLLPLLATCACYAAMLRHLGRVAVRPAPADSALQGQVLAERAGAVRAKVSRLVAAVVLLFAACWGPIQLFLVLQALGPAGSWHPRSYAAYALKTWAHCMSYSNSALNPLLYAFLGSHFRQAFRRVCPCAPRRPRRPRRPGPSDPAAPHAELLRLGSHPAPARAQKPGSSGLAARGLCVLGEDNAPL
D(2) dopamine receptor (Homo sapiens), sequence (P14416 whole entry, looked up): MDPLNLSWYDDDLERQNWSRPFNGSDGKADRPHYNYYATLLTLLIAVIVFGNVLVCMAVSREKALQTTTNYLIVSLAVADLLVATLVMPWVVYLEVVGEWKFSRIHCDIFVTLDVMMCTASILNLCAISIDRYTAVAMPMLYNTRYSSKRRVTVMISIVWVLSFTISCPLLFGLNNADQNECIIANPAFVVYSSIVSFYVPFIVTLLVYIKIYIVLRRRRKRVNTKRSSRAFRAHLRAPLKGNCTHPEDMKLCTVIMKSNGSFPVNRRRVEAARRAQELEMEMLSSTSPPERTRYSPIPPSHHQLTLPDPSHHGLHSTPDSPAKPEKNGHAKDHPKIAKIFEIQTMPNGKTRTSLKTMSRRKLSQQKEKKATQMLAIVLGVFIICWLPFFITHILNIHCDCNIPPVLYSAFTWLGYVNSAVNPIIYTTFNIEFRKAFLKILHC

Compound | Potency [1] | Potency [2] | Potency [3] | Potency [4] | Potency [5] | Potency [6] | Potency [7] | Potency [8] | Potency [9] | Potency [10] | Potency [11] | Potency [12] | Potency [13] | Potency [14] | Potency [15] | Potency [16] | Potency [17] | Potency [18]
CCCCC(CC)COCC1CO1 (stereo not given) | inactive | inactive | inactive | inactive | inactive | inactive | inactive | inactive | inactive | inactive | inactive | inactive | inactive | inactive | inactive | inactive | inactive | 
O=S(=O)(Oc1ccc(Cl)cc1Cl)c1ccccc1 | inactive | 69.8 µM (active) | inactive | inactive | inactive | inactive | inactive | inactive | inactive |  | inactive | inactive |  | inactive |  | inactive | inactive | inactive
Oc1ccc2cc(SSc3ccc4cc(O)ccc4c3)ccc2c1 | inactive | 68.7 µM (active) and 68.6 µM (active) | inactive | inactive | inactive | inactive | inactive | inactive |  | inactive | inactive |  |  |  |  | inactive | inactive | inactive
CN(C)c1cccc(O)c1 | inactive | 43.9 µM (active) and inactive | inactive | inactive | inactive | inactive | inactive | inactive |  | inactive | inactive | inactive | inactive | inactive | inactive | inactive | inactive | inactive
O=S1(=O)OC(c2ccc(O)cc2)(c2ccc(O)cc2)c2ccccc21 | 24.3 µM (active) | inactive | inactive | inactive | inactive | inactive | inactive | inactive | inactive |  | inactive | inactive | inactive |  | inactive | inactive | inactive | inactive
CC(C)CC(C)O (stereo not given) | inactive | inactive | inactive | inactive | inactive | inactive | inactive | inactive | inactive |  |  | inactive | inactive |  | inactive | inactive | inactive | inactive
O=C1OC2(c3ccccc31)c1cc(Br)c(O)c(Br)c1Oc1c2cc(Br)c(O)c1Br | inactive | inactive | 31.4 µM (active) and 14.2 µM (active) and 15.1 µM (active) | 39.5 µM (active) and 44.9 µM (active) and 23.9 µM (active) | 35.2 µM (active) and 35.7 µM (active) and 16.9 µM (active) | inactive | inactive | inactive |  | inactive | 19.8 µM (active) and 22.5 µM (active) and 21.3 µM (active) |  |  |  |  | 62 µM (active) and 60.5 µM (active) and 29.8 µM (active) |  | 22.2 µM (active) and 1.59 µM (active) and 19 µM (active)
Nc1ccc(Cl)c(N)c1 | inactive | inactive | inactive | inactive | inactive | inactive | inactive | inactive | inactive |  | inactive | inactive |  | inactive |  | inactive | inactive | inactive
